According to the supplement of paper PMC10338343:
± gives the standard deviation.

System: EfPiwi piRISC loaded with L1MC piRNA (26 nt)
Experiment: pre-steady-state target cleavage rate (min^-1); auxiliary factor: 500 nM Ephydatia muelleri Gtsf1; guide: L1MC piRNA 5'p-UAACUAAAUACUAUGCAAGCUGUAGG; MIWI and MILI are mouse PIWI proteins and EfPiwi is from a freshwater sponge; tags in brackets are library labels; higher = faster piRNA-guided slicing of the target
Procedure, shortened: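 In Cleave-'n-Seq, a transcribed, DNA-blocked target RNA library (0.1 nM) was combined with 1 nM active affinity-purified piRISC bearing one synthetic guide, with or without 500 nM GTSF1 partner protein. Reactions ran in HEPES–potassium acetate buffer at 33 °C for 0–8 or 0–960 min. Uncleaved targets were sequenced and normalised to depth and to weakly complementary targets, three trials were pooled, and k3 was capped at 0.0001 min^-1. The pre-steady-state cleavage rate was obtained by fitting a burst-and-steady-state model.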

Sequence	pre-steady-state target cleavage rate
UCCUGCUACAGCAUUGCAUAGUAUUUAGUUA	0.00946 ± 0.0029
UCCUGGAUGUGCUUGCAUAGUACUUAGUUA	0.00522 ± 0.0031
UCCUCCUUCAGCUUGCAUAGUAAUUAGUUA	0.0731 ± 0.025
UCCUGGAUGUGUUUGCAUAGUAUUUAGUUA	0.0181 ± 0.0055
UCCUGGAUGAGCUUGCAUAGUAUUUAAGUUA	0.0082 ± 0.0031
UCCUGGUAGAGCUUGCAUUGUAUUUAGUUA	0.00786 ± 0.0033
UCCUGGUACAGCUUGCAUAGUAUAUAGUUA	0.00533 ± 0.0027
UCCUCCUACAGCUUGACAUAGUAUUUAGUUA	0.016 ± 0.0056
UCCUGCUUGAGCUUGCAUAGUAUUUAGUUA	0.00861 ± 0.0024
UCCUGCUACAGCUUGCAUAGUAAUUAGUUA	0.0061 ± 0.0022
UCCUGGUACAGCUCUGCAUAGUAUUUAGUUA	0.0139 ± 0.0042
UCCUGGUUCAGGUUGCAUAGUAUUUAGUUA	0.0166 ± 0.0047
UCCUCCUACAUGCUUGCAUAGUAUUUAGUUA	0.00449 ± 0.0018
UCCUGGAACUGCUUGCAAAGUAUUUAGUUA	0.0228 ± 0.008
UCCUGGAACAGCUUGCAUUGUAUUUAGUAA	0.00646 ± 0.0024
UCCUGCUACAGCUUGCUUACUAUUUAGUUA	0.0113 ± 0.005
UCCUGGAUCAGCUUGCAUAGUUUUAAGUUA	0.00285 ± 0.0028
UCCUGGUACAGCUUGCAUAGUAUUUAGUGUA	0.00435 ± 0.0027
UCCUCCUACACGCUUGCAUAGUAUUUAGUUA	0.00856 ± 0.003
UCCUGGAACAGCUUGCAUAGUAUAUAGUUA	0.00501 ± 0.0025
UCCUGGAUCAGGUUGCAUAGUAAUUAGUUA	0.012 ± 0.005
UCCUGCUACAGCUUGCAUAUUAUUUAGUUA	0.0119 ± 0.0034
UCCUGGAUCAGGUUGCAUUGUAUUUAGUUA	0.00567 ± 0.0021
UCCUGGAUGUGCUUGCAUAGUAUUAAGUUA	0.00372 ± 0.0032
